# Measurements from a collection of fitness landscapes (doi:10.1126/science.1257360).
# The full ranking holds about 140,000 sequences; the median of “enrichment ratio after two sorts for PhoP signalling” is about 0, and the highest 2% start at about 11. The sample holds the highest values, similar sequences and a random draw of the others, so the mix is not that of the screen.
# B1: PhoQ; a variant is named by its letters at X, in order, P23837 (parent)
# chain: MKKLLRLFFPLSLRVRFLLATAAVVLVLSLAYGMVALIGYSVSFDKTTFRLLRGESNLFYTLAKWENNKLHVELPENIDKQSPTMTLIYDENGQLLWAQRDVPWLMKMIQPDWLKSNGFHEIEADVNDTSLLLSGDHSIQQQLQEVREDDDDAEMTHSVAVNVYPATSRMPKLTIVVVDTIPVELKSSYMVWSWFIYVLSANLLLVIPLLWVAAWWSLRPIEALAKEVRELEEHNRELLNPATTRELTSLVRNLNRLLKSERERYDKYRTTLTDLTHSLKTPLXXLQXXLRSLRSEKMSVSDAEPVMLEQISRISQQIGYYLHRASMRGGTLLSRELHPVAPLLDNLTSALNKVYQRKGVNISLDISPEISFVGEQNDFVEVMGNVLDNACKYCLEFVEISARQTDEHLYIVVEDDGPGIPLSKREVIFDRGQRVDTLRPGQGVGLAVAREITEQYEGKIVAGESMLGGARMEVIFGRQHSAPKDE
# Variants of: B1
# Experiment: enrichment ratio after two sorts for PhoP signalling (ratio (wild type AVST 3.29)); higher = more functional
# Conditions: with PhoP (E. coli)
row,Variant,enrichment ratio
1,PDDN,≤ 0.25
2,VNIK,≤ 0.25
3,TWLY,≤ 0.25
4,IICF,0.792
5,TICV,6.14
6,TICA,12.3
7,TICS,13
8,TICI,2.26
9,TICE,≤ 0.25
10,TICL,1.53
11,IKEC,≤ 0.25
12,LHYP,≤ 0.25
13,KVDK,≤ 0.25
14,TNSS,13.1
15,GISC,11.8
16,TNSR,≤ 0.25
17,TNCA,8.8
18,TNSK,≤ 0.25
19,TNSI,15.8
20,MNSC,≤ 0.25
21,MNSS,0.46

row,Variant,enrichment ratio
1,GITC,8.58
2,TNSC,17.3
3,GIFC,≤ 0.25
4,LNSS,≤ 0.25
5,IKVK,≤ 0.25
6,LLGD,≤ 0.25
7,MVLD,≤ 0.25
8,RQIY,≤ 0.25
9,GTSC,≤ 0.25
10,GQSC,≤ 0.25
11,GNSC,12.1
12,WNPE,≤ 0.25
13,EPTS,≤ 0.25
14,SQPA,≤ 0.25
15,IECT,16.6
16,YWCT,≤ 0.25
17,NECT,14.1
18,QECT,6.99
19,TCCT,7.4
20,HEAT,≤ 0.25
21,HELT,≤ 0.25

row,Variant,enrichment ratio
1,IQCT,≤ 0.25
2,HECT,26.3
3,EECT,≤ 0.25
4,VECT,12
5,VFCT,≤ 0.25
6,REDM,≤ 0.25
7,DVPV,≤ 0.25
8,MSTY,2.56
9,SPFN,≤ 0.25
10,ACHR,≤ 0.25
11,MCHQ,≤ 0.25
12,FMEW,≤ 0.25
13,ERFY,≤ 0.25
14,LRPR,≤ 0.25
15,LISC,≤ 0.25
16,HMCL,2.41
17,SQMT,22.7
18,SLMT,≤ 0.25
19,SWMT,≤ 0.25
20,QEMT,5.12
21,KYMT,≤ 0.25

row,Variant,enrichment ratio
1,STLT,12.3
2,SRMT,0.372
3,STLA,10.9
4,STMT,16.6
5,SIMT,7.68
6,SPLT,≤ 0.25
7,SEMT,20
8,INDV,≤ 0.25
9,LNTQ,≤ 0.25
10,PDCH,≤ 0.25
11,PGNF,≤ 0.25
12,DWKT,≤ 0.25
13,EFCG,≤ 0.25
14,KSIH,≤ 0.25
15,KPAG,≤ 0.25
16,LQSG,≤ 0.25
17,EPRQ,≤ 0.25
18,TQPT,≤ 0.25
19,WMMI,≤ 0.25
20,IPNH,≤ 0.25
21,PVYK,≤ 0.25
